# Reference: article PMC5540273 (PLoS ONE, 2017)
# Columns and labels:
# Details in all cases: concentration: 1 μM, replicates: in singlicate; n = 1
# [1] = tested on: ERBB2
# [2] = tested on: ERBB3
# [3] = tested on: ERBB4
# [4] = tested on: T1, ERK1
# T1 construct: gene MAPK3
# [5] = tested on: T2, ERK2
# T2 construct: gene MAPK1
# [6] = tested on: T3, ERK3
# T3 construct: gene MAPK6
# [7] = tested on: T4, ERK4
# T4 construct: gene MAPK4
# [8] = tested on: T5, ERK5
# T5 construct: gene MAPK7
# [9] = tested on: T6, ERK8
# T6 construct: gene MAPK15
# [10] = tested on: ERN1
# [11] = tested on: T7, FAK
# T7 construct: gene PTK2
# [12] = tested on: FER
# [13] = tested on: FES
# [14] = tested on: FGFR1
# [15] = tested on: FGFR2
# [16] = tested on: FGFR3
# [17] = tested on: FGFR4
# [18] = tested on: FGR
# [19] = tested on: FLT1
# [20] = tested on: FLT3-autoinhibited
# 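Note: KINOMEscan kinase panel screen.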
SMILES,%Inh [1] [%],%Inh [2] [%],%Inh [3] [%],%Inh [4] [%],%Inh [5] [%],%Inh [6] [%],%Inh [7] [%],%Inh [8] [%],%Inh [9] [%],%Inh [10] [%],%Inh [11] [%],%Inh [12] [%],%Inh [13] [%],%Inh [14] [%],%Inh [15] [%],%Inh [16] [%],%Inh [17] [%],%Inh [18] [%],%Inh [19] [%],%Inh [20] [%]
COc1cccc(-c2cc(-c3c[nH]nc3-c3ccccn3)ccn2)c1 [GW680338],5,17,0,4,0,16,8,0,0,0,0,0,9,0,0,1,6,19,3,0
CS(=O)(=O)c1ccc(-c2c(-c3ncn[nH]3)sc(N3CCOCC3)c2C#N)cc1,41,13,12,0,37,25,12,0,10,21,0,14,42,32,9,5,0,40,13,2
Cn1cncc1-c1ccc2ncnc(Nc3ccc(OCc4ccccc4)cc3)c2c1 [GW320571],99.4,43,61,13,10,0,0,0,25,0,0,25,0,2,13,31,14,15,27,0
COc1ccc2nc(-c3cccc(C)n3)nc(Nc3ccncc3)c2c1 [GSK204919],0,0,30,2,3,10,15,0,37,0,0,14,17,0,7,20,20,27,28,3
Cl.O=C(Nc1cccc(-c2nn3ncccc3c2-c2ccnc(Nc3cccnc3)n2)c1)c1c(F)cccc1F [GSK312879],95.9,0,93.2,8,0,0,16,0,28,4,0,10,11,8,0,23,8,40,45,4
Cc1cc(-c2ccc3c(c2)CC[C@@H](N[C@@H](C)c2ccccc2)C3)cnc1N.Cl [GW412617],0,0,0,0,12,5,0,0,29,0,0,27,0,9,16,56,19,26,34,8
O=C(Nc1n[nH]c2nc(-c3nccs3)c(Br)cc12)C1CC1 [SB-742251],2,19,0,0,11,14,16,0,84,0,0,0,12,0,0,0,10,29,36,0
O=C(Nc1ccccc1)Nc1cccc(Oc2ccc3nccn3n2)c1,38,53,0,0,0,0,0,0,0,0,0,0,0,13,9,0,0,18,96.8,0
Cc1cccc(-c2nc(Nc3cccc(C(N)=O)c3)c3ccccc3n2)n1 [GW876019],23,50,15,0,0,22,0,0,11,17,0,0,25,0,17,1,0,58,42,0
COc1cc2ncn(-c3cc(OCC4CCCO4)c(C(N)=O)s3)c2cc1OC (stereo not drawn) [GSK204607],0,20,0,2,0,20,0,0,0,0,0,9,11,0,0,24,0,29,20,0
O=C(O)COc1ncnc2cc(-c3ccc4[nH]ncc4c3)sc12,0,0,15,0,24,0,0,1,3,15,5,0,7,23,1,0,0,0,0,39
CC(=O)Nc1nc2cnc(Nc3cc(NC(=O)c4cccc(CCC#N)c4)ccc3C)nc2s1,6,7,14,0,21,4,3,3,0,0,7,0,17,9,22,17,0,21,30,5
NC(=O)c1nnc2ccccc2c1N,22,45,4,0,18,0,2,5,0,22,12,0,4,41,7,90,0,21,7,16
COC(=O)c1c(-c2ccccc2)c2cc(OC)ccc2c(=O)n1Cc1ccccc1,9,11,0,0,17,0,14,13,0,17,0,0,22,7,3,3,0,29,0,21
Cc1ccc(NC(=O)Nc2cccc(Cl)c2)cc1-c1ccc(C(=O)Nc2ccncc2)cc1 [GSK1398468],24,0,7,0,0,7,3,0,0,0,0,6,9,0,0,7,5,30,25,14
